Records with an inconclusive call do not appear. Activity calls are given as the source filed them. The call rests on the fitted dose curve; in most records, active means well fitted inhibition curve with a large enough effect; inconclusive means small, poorly fitted or top-dose-only effect; inactive means flat fitted curve, though single readings scatter.

Assay in all cases: qHTS profiling for inhibitors of Plasmodium falciparum proliferation (AID 504749); further: nearly all actives have a fitted effect of over 60% in size
Conditions in all cases: P. falciparum in erythrocytes, SYBR Green DNA, 72 h; series mostly up to 28.7 µM
Background: Quantitative high-throughput screening tests each substance at several concentrations.

In one assay the test system is CP256. Put shortly: (§1)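 Each compound contacts P. falciparum-infected red blood cells for 72 h at 37 C; lysis buffer (Tris, EDTA, saponin, Triton X, SYBR Green I) is added and fluorescence measured next morning; values normalized to controls.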
For a further assay, the system named is CP262. In a few lines: as §1
The test system of the next assay is CP266. In a few lines: as §1
Another assay relates to CP265. Put shortly:
as §1

The test system of another assay is CP268. In a few lines: as §1
Another assay has as its system CP269. In a few lines:
as §1

The test system of the next assay is CP291. In a few lines: as §1
Another assay relates to CP297. Put shortly: as §1
The subject of the next assay is CP286. Put shortly: as §1
A further assay deals with CP260. In a few lines: as §1
Potency means the concentration at half of the fitted maximal effect.

Regarding `OCc1ccccc1`, in the assay on CP256, the Potency was 12.6 µM (active). Moreover, the Potency entry in the assay with CP262 and in the assay with CP266 was “inactive” each time.

`Cc1c(C)c2c(c(C)c1OC(=O)CCC(=O)O)CC[C@@](C)(CCC[C@H](C)CCC[C@H](C)CCCC(C)C)O2`: the Potency result with CP256, with CP262, with CP265, in the assay with CP268, with CP269 and with CP291 was “inactive” in each case. Besides, in the assay on CP297, the Potency result is “inactive”.

On to `O=C(CCCN1CCC(C(=O)c2ccc(F)cc2)CC1)c1ccc(F)cc1`, for which the Potency result in the assay with CP256, in the assay on CP262, in the assay with CP265, with CP266 and in the assay on CP297 was “inactive” throughout.

For the compound `CCOc1cc(-c2nccc3cc(OC)c(OC)cc23)cc(OCC)c1OCC`, the Potency with CP286 is 8.91 µM (active).

Consider `O=C(O[C@H]1CN2CCC1CC2)N1CCc2ccccc2[C@@H]1c1ccccc1`, for which the Potency entry in the assay on CP260, in the assay with CP262, in the assay with CP265, in the assay on CP266, in the assay with CP268 and with CP286 was “inactive” in each case. Besides, the Potency entry in the assay with CP291 and in the assay on CP297 was “inactive” in each case.

Turning to `O=C(Nc1ccc(O)cc1)c1ccccc1O`, the Potency entry in the assay on CP260, with CP262, in the assay on CP266, in the assay with CP268, in the assay on CP269 and in the assay on CP286 was “inactive” in each case. Besides, the Potency entry with CP291 and in the assay on CP297 was “inactive” in each case.

For the compound `O=C(c1cc2ccccc2o1)N1CCN(Cc2ccccc2)CC1`, the Potency with CP256 was 10 µM (active); in the assay with CP265, 8.91 µM (active). Also, the Potency entry in the assay on CP266 is “inactive”.

Regarding `CN(C)C(=O)CCSC(SCCC(=O)O)c1cccc(/C=C/c2ccc3ccc(Cl)cc3n2)c1` (stereo not given), the Potency entry in the assay on CP256, with CP262, in the assay with CP265, with CP266, in the assay on CP268 and with CP269 was “inactive” each time. Moreover, the Potency result with CP291 was “inactive”.

Regarding `O=C(CCCN1CCN2CCCC2C1)c1ccc(F)cc1` (stereo not given), the Potency result in the assay with CP262, in the assay on CP266, with CP268, in the assay on CP269, in the assay on CP286 and in the assay on CP291 was “inactive” in each case.

Regarding `O=[n+]1ccn([O-])c2ccccc21`, the Potency entry in the assay with CP256, in the assay on CP262, in the assay on CP265, in the assay on CP266, in the assay on CP268 and with CP269 was “inactive” throughout. The Potency entry in the assay with CP286, with CP291 and with CP297 was “inactive” throughout.

As for `CCCCCCCCCCCCCCCCOCCOCCOCCOCCOCCOCCOCCOCCOCCOCCOCCOCCOCCOCCOCCOCCOCCOCCOCCOCCO`, the Potency in the assay with CP260 is 11.2 µM (active). Besides, the Potency result with CP262 and in the assay with CP266 was “inactive” in each case.

As for `Cc1nc(NS(=O)(=O)c2ccc(N)cc2)nc(C)c1Br`, the Potency result in the assay with CP256, in the assay with CP265, with CP266, with CP268, with CP269 and in the assay with CP286 was “inactive” each time. The Potency result in the assay on CP291 and with CP297 was “inactive” throughout.

As to `N#Cc1ccc2c(c1)N(CCCN1CCC(O)CC1)c1ccccc1S2`, in the assay on CP260, the Potency was 11.2 µM (active). Also, the Potency entry with CP262, in the assay on CP266 and in the assay on CP297 was “inactive” each time.

For the compound `Cn1c(O)c(N=NC(N)=S)c2ccccc21`, the Potency entry in the assay with CP266, in the assay with CP268, in the assay with CP269 and in the assay on CP297 was “inactive” throughout.

On to `C/C(=C\C(=O)OCCCCCCCCC(=O)O)C[C@@H]1OC[C@H](C[C@@H]2O[C@H]2[C@@H](C)[C@H](C)O)[C@@H](O)[C@H]1O`, for which the Potency in the assay on CP256 is 0.316 µM (active); in the assay on CP269, 0.239 µM (active).

As for `O[C@@H]([C@H](O)[C@H](O)CBr)[C@H](O)CBr`, the Potency result in the assay with CP260, in the assay with CP262, in the assay with CP265, in the assay with CP266, with CP268 and with CP269 was “inactive” throughout. Moreover, the Potency result in the assay with CP286, in the assay with CP291 and in the assay on CP297 was “inactive” each time.

Consider `N[C@@H](Cc1cc(I)c(Oc2ccc(O)c(I)c2)c(I)c1)C(=O)O`, for which the Potency result in the assay on CP256, in the assay on CP262, in the assay with CP266 and in the assay with CP268 was “inactive” each time.

For `CCCC(CCC)C(=O)OC1C[C@H]2CC[C@@H](C1)[N+]2(C)C` (stereo not given in full), the Potency in the assay on CP256 was 12.6 µM (active); with CP265 it was 8.91 µM (active). In the assay with CP266, the Potency entry is “inactive”.

For `CN1CCCC(CN2c3ccccc3Sc3ccccc32)C1` (stereo not given), the Potency entry in the assay with CP262, with CP265, in the assay with CP266 and in the assay with CP297 was “inactive” each time.

As for `NC(N)=NCC1COc2ccccc2O1` (stereo not given), the Potency result in the assay on CP265 and in the assay on CP291 was “inactive” each time.

With `CS(=O)(=O)c1ccc([C@@H](O)[C@@H](COC(=O)CN)NC(=O)C(Cl)Cl)cc1`, in the assay on CP262, the Potency entry is “inactive”.

As to `CC[C@H]1OC(=O)[C@H](C)[C@@H](O[C@H]2C[C@@](C)(OC)[C@@H](O)[C@H](C)O2)[C@H](C)[C@@H](O[C@@H]2O[C@H](C)C[C@H](N(C)C)[C@H]2O)[C@](C)(O)C[C@@H](C)CN(C)[C@H](C)[C@@H](O)[C@]1(C)O`, the Potency was 2.24 µM (active) in the assay on CP256; 10 µM (active) with CP265; 1.51 µM (active) in the assay on CP269; 3.98 µM (active) with CP286; 5.36 µM (active) in the assay with CP297.

For `O=c1n(CC2CO2)c(=O)n(CC2CO2)c(=O)n1CC1CO1` (stereo not given), the Potency result in the assay with CP256, with CP266 and with CP269 was “inactive” in each case.

Consider `CO/N=C(\C(=O)N[C@@H]1C(=O)N2C(C(=O)[O-])=C(C[n+]3cccc4c3CCC4)CS[C@H]12)c1csc(N)n1`, for which the Potency result with CP256, in the assay with CP262, with CP265, with CP266, in the assay with CP269 and in the assay on CP286 was “inactive” throughout. In addition, the Potency result in the assay on CP291 is “inactive”.

On to `CC(C)(C)CC(C)(C)c1ccc(OCCO)cc1`, for which the Potency result in the assay with CP260, with CP262, in the assay on CP265, in the assay on CP266, with CP268 and in the assay with CP269 was “inactive” in each case. Besides, the Potency result in the assay with CP286, in the assay with CP291 and in the assay with CP297 was “inactive” each time.

The values are drawn from PubChem BioAssay (NCATS).
